For test [1], the target named is cAMP-dependent protein kinase catalytic subunit alpha (Homo sapiens) (UniProt P17612). The conditions noted are these: at 1 µM.
Test [2] has the same target. The note with it: at 10 µM.
Test [3] has as its target RAC-gamma serine/threonine-protein kinase (Homo sapiens) (UniProt Q9Y243). The conditions noted are these: at 10 µM.
For test [4], the target named is Protein kinase C beta type (Homo sapiens) (UniProt P05771). The note with it: at 1 µM.
For test [5] the target is unchanged. The note with it: at 10 µM.
Test [6] shares this target. The conditions noted are these: at 10 µM. This is another data set of the same source.
Test [7] has as its target Protein kinase C gamma type (Homo sapiens) (UniProt P05129). The note with it: at 10 µM.
Test [8] has as its target Protein kinase C delta type (Homo sapiens) (UniProt Q05655). The note with it: at 1 µM.
Test [9] has the same target. The note with it: at 10 µM.
The target in test [10] is RAC-gamma serine/threonine-protein kinase (Homo sapiens) (UniProt Q9Y243). The note with it: at 1 µM.
Test [11] has as its target T1, 3-phosphoinositide-dependent protein kinase 1 (Homo sapiens) (UniProt O15530).
T1 sequence (whole entry): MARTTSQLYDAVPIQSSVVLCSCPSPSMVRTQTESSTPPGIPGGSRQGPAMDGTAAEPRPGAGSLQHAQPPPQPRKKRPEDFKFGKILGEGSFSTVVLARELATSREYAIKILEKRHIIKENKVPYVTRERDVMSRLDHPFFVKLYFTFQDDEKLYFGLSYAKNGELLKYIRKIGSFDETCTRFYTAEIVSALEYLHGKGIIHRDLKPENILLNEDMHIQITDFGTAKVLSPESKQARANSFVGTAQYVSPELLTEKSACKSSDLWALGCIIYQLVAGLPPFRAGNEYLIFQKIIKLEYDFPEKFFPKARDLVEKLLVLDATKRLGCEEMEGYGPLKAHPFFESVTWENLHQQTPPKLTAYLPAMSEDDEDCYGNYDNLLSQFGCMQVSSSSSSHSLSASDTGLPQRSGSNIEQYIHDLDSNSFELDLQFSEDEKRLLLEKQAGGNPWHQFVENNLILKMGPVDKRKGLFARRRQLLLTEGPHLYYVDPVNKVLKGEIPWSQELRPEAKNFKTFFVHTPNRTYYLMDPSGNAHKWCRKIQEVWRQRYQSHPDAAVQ
The conditions noted are these: at 10 µM.

Test [12] has as its target Platelet-derived growth factor receptor beta (Homo sapiens) (UniProt P09619). The note with it: at 1 µM.
The target of test [13] is Protein kinase C alpha type (Homo sapiens) (UniProt P17252). The note with it: at 1 µM.
For test [14] the target is unchanged. The conditions noted are these: at 10 µM.
The target of test [15] is Protein kinase C beta type (Homo sapiens) (UniProt P05771). The note with it: at 1 µM. The source holds these as a separate data set.
Test [16] has as its target Platelet-derived growth factor receptor beta (Homo sapiens) (UniProt P09619). The note with it: at 10 µM.
The target in test [17] is T1, 3-phosphoinositide-dependent protein kinase 1 (Homo sapiens). The note with it: at 1 µM.
The target in test [18] is Protein kinase C gamma type (Homo sapiens) (UniProt P05129). The note with it: at 1 µM.

The values below come from ChEMBL document CHEMBL2218924, “A broad activity screen in support of a chemogenomic map for kinase signalling research and drug discovery” (Biochem J, 2013).

Protein kinase C beta type (Homo sapiens), sequence (P05771 2-671 limits assumed): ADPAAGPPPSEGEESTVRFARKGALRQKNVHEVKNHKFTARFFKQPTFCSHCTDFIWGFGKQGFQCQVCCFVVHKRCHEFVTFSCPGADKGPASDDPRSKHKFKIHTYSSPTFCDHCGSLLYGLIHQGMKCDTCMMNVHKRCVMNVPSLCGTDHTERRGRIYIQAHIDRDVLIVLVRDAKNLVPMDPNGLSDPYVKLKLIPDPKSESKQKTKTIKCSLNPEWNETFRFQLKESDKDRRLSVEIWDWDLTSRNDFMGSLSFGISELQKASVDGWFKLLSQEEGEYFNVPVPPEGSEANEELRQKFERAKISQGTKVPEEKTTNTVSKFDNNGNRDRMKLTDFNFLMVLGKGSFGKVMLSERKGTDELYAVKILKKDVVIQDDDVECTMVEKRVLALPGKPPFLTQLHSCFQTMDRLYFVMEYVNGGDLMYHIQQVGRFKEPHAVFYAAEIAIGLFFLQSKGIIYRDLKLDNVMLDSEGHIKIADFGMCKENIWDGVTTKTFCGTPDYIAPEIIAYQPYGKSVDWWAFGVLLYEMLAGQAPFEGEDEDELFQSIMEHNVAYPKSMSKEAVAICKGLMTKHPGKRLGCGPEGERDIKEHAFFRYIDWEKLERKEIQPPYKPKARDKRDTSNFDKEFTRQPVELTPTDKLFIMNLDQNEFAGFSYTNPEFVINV
Protein kinase C delta type (Homo sapiens), sequence (Q05655 whole entry, looked up): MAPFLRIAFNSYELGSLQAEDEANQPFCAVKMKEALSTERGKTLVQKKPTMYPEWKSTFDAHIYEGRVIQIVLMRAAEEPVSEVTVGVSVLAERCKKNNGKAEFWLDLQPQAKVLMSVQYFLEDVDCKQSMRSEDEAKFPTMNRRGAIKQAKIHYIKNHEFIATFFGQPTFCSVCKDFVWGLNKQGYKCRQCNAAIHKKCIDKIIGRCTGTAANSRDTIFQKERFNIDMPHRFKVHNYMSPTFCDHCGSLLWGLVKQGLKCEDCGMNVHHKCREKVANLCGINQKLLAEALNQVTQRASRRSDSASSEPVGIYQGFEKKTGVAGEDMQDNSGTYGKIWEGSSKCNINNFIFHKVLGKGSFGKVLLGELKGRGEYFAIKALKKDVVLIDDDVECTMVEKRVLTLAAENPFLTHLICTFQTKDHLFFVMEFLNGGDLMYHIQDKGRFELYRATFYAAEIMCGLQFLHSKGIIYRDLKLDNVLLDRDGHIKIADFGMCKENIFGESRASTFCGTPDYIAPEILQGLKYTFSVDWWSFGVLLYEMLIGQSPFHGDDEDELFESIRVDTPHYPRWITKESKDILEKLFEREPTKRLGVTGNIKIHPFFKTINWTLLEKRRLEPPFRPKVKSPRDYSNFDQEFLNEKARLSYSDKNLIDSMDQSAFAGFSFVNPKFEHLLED
Platelet-derived growth factor receptor beta (Homo sapiens), sequence (P09619 whole entry): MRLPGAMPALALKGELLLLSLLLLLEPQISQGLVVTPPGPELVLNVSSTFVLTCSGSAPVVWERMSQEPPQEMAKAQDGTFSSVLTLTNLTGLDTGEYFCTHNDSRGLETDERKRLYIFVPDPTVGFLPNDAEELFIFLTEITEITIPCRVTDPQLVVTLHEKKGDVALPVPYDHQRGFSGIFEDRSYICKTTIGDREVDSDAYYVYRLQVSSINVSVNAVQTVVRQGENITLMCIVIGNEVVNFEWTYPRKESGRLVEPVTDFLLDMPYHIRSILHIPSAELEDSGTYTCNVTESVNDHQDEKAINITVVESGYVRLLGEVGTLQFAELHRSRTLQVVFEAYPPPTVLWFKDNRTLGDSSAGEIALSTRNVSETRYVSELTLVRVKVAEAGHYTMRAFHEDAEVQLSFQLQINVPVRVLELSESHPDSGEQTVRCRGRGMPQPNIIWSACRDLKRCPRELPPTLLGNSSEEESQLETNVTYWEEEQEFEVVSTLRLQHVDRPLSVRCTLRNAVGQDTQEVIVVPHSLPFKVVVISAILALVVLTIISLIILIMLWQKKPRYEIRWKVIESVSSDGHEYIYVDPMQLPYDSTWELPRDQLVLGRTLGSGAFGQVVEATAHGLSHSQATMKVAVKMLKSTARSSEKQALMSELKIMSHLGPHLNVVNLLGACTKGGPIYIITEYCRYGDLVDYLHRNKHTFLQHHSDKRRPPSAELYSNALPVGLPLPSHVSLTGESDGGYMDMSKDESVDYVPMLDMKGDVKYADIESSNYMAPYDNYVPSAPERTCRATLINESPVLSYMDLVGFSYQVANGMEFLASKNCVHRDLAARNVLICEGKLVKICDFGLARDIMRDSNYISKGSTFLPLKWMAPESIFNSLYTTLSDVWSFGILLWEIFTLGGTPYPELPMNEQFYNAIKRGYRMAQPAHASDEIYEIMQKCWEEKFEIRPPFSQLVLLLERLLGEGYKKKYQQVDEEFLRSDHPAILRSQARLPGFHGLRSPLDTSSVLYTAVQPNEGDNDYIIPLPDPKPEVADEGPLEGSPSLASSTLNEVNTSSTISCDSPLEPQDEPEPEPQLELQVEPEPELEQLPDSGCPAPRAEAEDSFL
RAC-gamma serine/threonine-protein kinase (Homo sapiens), sequence (Q9Y243 whole entry): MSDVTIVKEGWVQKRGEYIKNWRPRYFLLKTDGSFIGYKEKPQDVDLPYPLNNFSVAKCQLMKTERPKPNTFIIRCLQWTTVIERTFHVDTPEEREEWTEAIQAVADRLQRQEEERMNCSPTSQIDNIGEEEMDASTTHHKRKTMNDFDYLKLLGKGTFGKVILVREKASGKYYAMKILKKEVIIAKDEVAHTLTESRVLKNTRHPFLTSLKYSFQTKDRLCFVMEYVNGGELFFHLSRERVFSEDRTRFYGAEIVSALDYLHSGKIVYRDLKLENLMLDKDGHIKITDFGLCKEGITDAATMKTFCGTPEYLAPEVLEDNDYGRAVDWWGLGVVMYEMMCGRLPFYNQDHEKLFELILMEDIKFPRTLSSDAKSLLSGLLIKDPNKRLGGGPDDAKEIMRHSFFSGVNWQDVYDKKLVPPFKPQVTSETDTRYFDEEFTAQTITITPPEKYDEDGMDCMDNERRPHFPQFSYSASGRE

As a reminder, the residual activity is the signal under treatment as a percentage of the control signal. With `O=S(=O)(c1cccc2cnccc12)N1CCCNCC1`, the residual activity amounted to 53% in [1]; 17% in test [2]; 55% in test [3]; 75% in test [4]; 46% in [5]; 67% in test [6]. The residual activity in test [7] came out at 63%; in test [8] it was 85%; in test [9], 32%.
For the compound `O=S(=O)(NCCNC/C=C/c1ccc(Br)cc1)c1cccc2cnccc12`, the residual activity in test [1] stood at 2%; in test [2] it was 6%; in [10], 31%; in test [3], 4%; in test [6], 55%; in [7], 38%. Also, the residual activity in test [8] turned out to be 54%; in test [9], 11%.
With `Nc1n[nH]c2nc3ccccc3nc12`, the residual activity in [11] was 85%; in test [10], 87%; in [3], 93%; in test [8] it was 85%; in [9], 68%.
Consider `Nc1nccc(-c2c(-c3ccc(F)cc3)ncn2C2CCNCC2)n1`, for which the residual activity in test [2] is 64%; in test [4] it was 115%; in test [5], 69%; in [7], 63%.
In the case of `CCN1/C(=C/C(C)=O)Sc2ccc(OC)cc21`, the residual activity in test [6] was 82%.
On to `O=c1cc(N2CCOCC2)oc2c1ccc1ccccc12`, for which the residual activity is 98% in test [12]; 101% in test [1]; 104% in test [2]; 111% in [10]; 102% in [3]; 102% in test [13]. For the same compound, the residual activity in test [14] was 96%; in test [4] it was 104%; in test [5], 95%; in [15] it was 95%; in test [6] it was 92%; in test [8], 100%. In addition, the residual activity in test [9] was 98%.
Take `O=c1c(-c2ccc(F)cc2)c(-c2ccncc2)[nH]n1-c1ccc(Cl)cc1`: the results for the residual activity in test [12], in test [16] and in test [3] were 100%, 99% and 65%, respectively.
Take `COc1ccc(Cl)cc1NC(=O)Nc1cc(C)nc2ccccc12`: the residual activity in [13] and in test [14] was 98% in each case.
With `Fc1ccc(-c2nc3n(c2-c2ccncc2)CCS3)cc1`, the residual activity in test [12] came out at 123%; in [16] it was 128%; in [1], 94%; in test [2], 84%; in test [5] it was 82%; in test [9], 85%.
For `Nc1nc(Nc2ccc(S(N)(=O)=O)cc2)nn1C(=O)c1c(F)cccc1F`, the residual activity in test [12] is 108%; in [16], 82%; in test [17] it was 68%; in [11], 21%; in test [10] it was 110%; in [13] it was 63%. Also, the residual activity is 18% in [14]; 54% in test [6]; 61% in test [18]; 19% in test [7]; 70% in [8]; 23% in test [9].
On to `N#Cc1c(NC(=O)c2cccc3ccccc23)sc2c1CCCC2`, for which the residual activity worked out at 92% in test [16], 91% in test [2], 81% in test [3] and 94% in [18].
`Cc1cc(C)c(/C=C2\C(=O)Nc3ccccc32)[nH]1`: the residual activity in test [10] was 101%; in test [13], 100%; in test [14] it was 104%.
For `O=C1Cc2c([nH]c3ccc(Br)cc23)-c2ccccc2N1`, the residual activity in [1] is 89%; in test [2] it was 94%; in [13] it was 90%; in [14], 70%; in test [6], 88%; in test [7] it was 93%. For the same compound, the residual activity in test [8] came to 99%; in test [9], 93%.
In the case of `CC(C)[C@H](CO)Nc1nc(Nc2cc(N)cc(Cl)c2)c2ncn(C(C)C)c2n1`, the residual activity was found to be 92% in [16]; 93% in [1]; 87% in test [2]; 83% in test [13]; 97% in test [14]; 94% in test [18]. For the same compound, the residual activity in test [7] is 80%; in test [8], 93%; in test [9], 72%.
Regarding `O=C1Nc2ccccc2/C1=C\c1c(Cl)[nH]c2ccccc12`, the residual activity in test [11] turned out to be 85%.
`O=C(NC(NC(=S)Nc1ccc(F)c([N+](=O)[O-])c1)C(Cl)(Cl)Cl)C(c1ccccc1)c1ccccc1` (configuration not stated): the residual activity in test [12] was determined as 97%; in [16], 96%; in test [17], 103%; in test [11], 87%; in test [10], 98%; in [3], 69%.
Turning to `COc1ccc(CNC(=O)Nc2ncc([N+](=O)[O-])s2)cc1`, the residual activity turned out to be 101% in [12]; 100% in [16]; 109% in [1]; 102% in test [13]; 101% in test [14].
Take `N#C/C(=C1/Nc2ccccc2S1)c1ccnc(NCCc2cccnc2)n1`: the residual activity in test [10] is 89%; in [3] it was 16%; in test [4] it was 125%; in test [5] it was 121%; in test [18] it was 95%; in test [7], 100%.
In the case of `O=C1NC(=O)C(c2cn(CCCO)c3ncccc23)=C1c1cnccn1`, the residual activity in test [16] is 96%; in [10], 98%; in test [3], 89%; in [18], 92%; in test [7], 91%; in test [8], 97%. In addition, the residual activity in test [9] was 91%.
Regarding `NC(=O)c1ccc(-c2nc(-c3ccc4c(c3)OCCO4)c(-c3ccccn3)[nH]2)cc1`, the residual activity in [16] came out at 75%; in test [1], 92%; in [2] it was 96%; in [10] it was 98%; in [3] it was 94%; in [13], 90%. Besides, the residual activity in test [14] came out at 96%; in test [4], 124%; in test [5] it was 121%; in [8], 93%; in test [9], 100%.
On to `O=C(Nc1nc2ccccc2n1CCN1CCOCC1)c1cccc([N+](=O)[O-])c1`, for which the residual activity in test [12] came to 104%; in test [16] it was 81%; in test [17], 104%; in test [11], 81%; in test [2] it was 80%; in test [10], 103%. The residual activity in test [3] was 84%; in test [13] it was 104%; in [14], 102%; in test [18], 105%; in [7], 102%; in [9], 103%.
Take `NC(=O)c1cccc(-c2cc(Nc3ccc(OC(F)(F)F)cc3)ncn2)c1`: the residual activity in test [15] worked out at 92%; in test [6], 96%.
Take `O=C1C(Cl)=C(N2C(=O)CCC2=O)C(=O)c2ccccc21`: the residual activity in [12] turned out to be 95%; in test [16], 93%; in [1], 95%; in test [2], 84%; in test [10] it was 89%; in [3], 87%. Also, the residual activity amounted to 3% in [14], 77% in test [7], 68% in [8] and 60% in test [9].
For the compound `COc1cc2nccc(Oc3ccc(NC(=O)Nc4cc(C)on4)c(Cl)c3)c2cc1OC`, the residual activity in test [12] worked out at 13%; in test [16] it was 2%; in test [1] it was 108%; in test [2], 98%; in [14] it was 101%; in test [4] it was 107%. Further, the residual activity was 97% in [5]; 109% in [15]; 104% in test [6]; 100% in [8]; 106% in test [9].
For `CSc1nc(-c2ccc(F)cc2)c(-c2ccnc(NC(C)c3ccccc3)c2)[nH]1` (configuration not stated), the residual activity worked out at 101% in test [1] and 133% in test [2].
Regarding `CCOc1nc(NC(=O)Cc2cc(OC)ccc2OC)cc(N)c1C#N`, the residual activity in test [8] came out at 118%.
Regarding `CC(C)N(CCC(=O)c1ccc2ccccc2c1)Cc1ccccc1`, in [7], the residual activity amounted to 85%.
Regarding `CN([C@@H](Cc1ccc(OS(=O)(=O)c2cccc3cnccc23)cc1)C(=O)N1CCN(c2ccccc2)CC1)S(=O)(=O)c1cccc2cnccc12`, the residual activity came out at 98% in [16], 60% in test [3], 99% in [18] and 99% in test [7].
On to `O=c1cc(N2CCNCC2)oc2c(-c3ccccc3)cccc12`, for which the residual activity in [12] came out at 99%; in [16], 88%; in [1], 72%; in [2], 83%; in test [10] it was 85%; in test [3], 85%. Further, the residual activity in test [14] came out at 102%; in test [15] it was 97%; in test [6] it was 95%; in test [8] it was 101%; in test [9], 102%.
On to `CC(C)c1nn(-c2c(Cl)cccc2Cl)c2nc(Cc3ccc(OCCO)cc3)[nH]c(=O)c12`, for which the residual activity in test [12] was 103%; in [16], 105%; in test [17] it was 101%; in test [11] it was 99%; in [1] it was 90%; in [2], 89%. Also, the residual activity amounted to 93% in test [10]; 89% in test [3]; 105% in [13]; 107% in test [14]; 125% in test [4]; 106% in test [5]. Also, the residual activity in test [15] is 104%; in test [6], 95%; in test [18] it was 94%; in test [7] it was 106%; in test [8], 103%; in test [9], 105%.
As for `CCCCc1c(-c2ccc(O)cc2)[nH]c2nccnc12`, the residual activity in [17] came out at 60%; in test [11], 31%; in test [13], 97%; in test [14] it was 100%; in test [8] it was 97%; in test [9], 100%.
For the compound `O=C1NC(=O)C(c2cn(CCCn3ccnc3)c3ccccc23)=C1Nc1ccccc1`, the residual activity came to 39% in [17]; 8% in test [11]; 69% in [1]; 43% in test [2]; 50% in test [10]; 15% in [3]. Further, the residual activity in test [13] is 6%; in test [14], 2%; in test [4], 19%; in [5] it was 2%; in test [15], 27%; in test [6], 6%. Moreover, the residual activity in test [18] came out at 8%; in [7] it was 2%; in [8], 8%; in test [9], 2%.
